Compound activity deposited in PubChem BioAssay by National Center for Advancing Translational Sciences (NCATS).
Hits are enriched below; roughly 12% of the tested compounds scored in any of these assays.
Sfp PPTase inh = blocks B. subtilis Sfp PPTase activity. Biochemical Sfp PPTase activity, qHTS. Potency, µM, for the others: largest response in the series, negative = inhibition, hits mostly inhibitors. 310,000 tested, 3.5% active;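 further: the enzyme is Sfp with the accession as filed and its product quenches rhodamine fluorescence; 0% = enzyme reaction without inhibitor and -100% = no enzyme wells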
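With Hepes-Na pH 7.6 buffer containing 10 mM MgCl2, Sfp (15 nM) modified BHQ-2-YbbR (12.5 uM) using rhodamine-CoA (5 uM). Two reads 30 minutes apart at 525/598 nm yielded each well's rate.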
BAZ2B inh = BAZ2B (human) inhibition; Q9UIF8; AlphaScreen BAZ2B-H3K14Ac peptide displacement; Potency, µM (doses to about 114 µM), inactives show at the highest dose activity change, negative = inhibition, hits mostly inhibitors; 360,000 tested, 4.4% active; AID 504333; further: on the % scale 0 is the no-effect control and ±100 the full control effect; nearly all actives have a fitted effect of over 60% in size
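AlphaScreen displacement: compounds (up to 110uM) incubated 30 min at room temperature with a preformed 50 nM BAZ2B/50 nM biotinylated H3K14Ac peptide complex in PBS pH 7.4 with Tween-20. Donor and acceptor beads at 10 ug/mL final added, 20 min light-protected before reading.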
JMJD2A Tudor inh = blocks the human JMJD2A Tudor domain; O75164; AlphaScreen JMJD2A-Tudor / H3K4me3 peptide binding; Potency, µM (highest dose often 114 µM), inactives show at the top dose activity change, negative = inhibition, most hits filed as inhibitors; 390,000 tested, 4.4% active; AID 504339; further: on the % scale 0 is the no-effect control and ±100 the full control effect; nearly all actives have a fitted effect of over 50% in size
Target sequence (O75164 whole entry, looked up, the tested form may be a part): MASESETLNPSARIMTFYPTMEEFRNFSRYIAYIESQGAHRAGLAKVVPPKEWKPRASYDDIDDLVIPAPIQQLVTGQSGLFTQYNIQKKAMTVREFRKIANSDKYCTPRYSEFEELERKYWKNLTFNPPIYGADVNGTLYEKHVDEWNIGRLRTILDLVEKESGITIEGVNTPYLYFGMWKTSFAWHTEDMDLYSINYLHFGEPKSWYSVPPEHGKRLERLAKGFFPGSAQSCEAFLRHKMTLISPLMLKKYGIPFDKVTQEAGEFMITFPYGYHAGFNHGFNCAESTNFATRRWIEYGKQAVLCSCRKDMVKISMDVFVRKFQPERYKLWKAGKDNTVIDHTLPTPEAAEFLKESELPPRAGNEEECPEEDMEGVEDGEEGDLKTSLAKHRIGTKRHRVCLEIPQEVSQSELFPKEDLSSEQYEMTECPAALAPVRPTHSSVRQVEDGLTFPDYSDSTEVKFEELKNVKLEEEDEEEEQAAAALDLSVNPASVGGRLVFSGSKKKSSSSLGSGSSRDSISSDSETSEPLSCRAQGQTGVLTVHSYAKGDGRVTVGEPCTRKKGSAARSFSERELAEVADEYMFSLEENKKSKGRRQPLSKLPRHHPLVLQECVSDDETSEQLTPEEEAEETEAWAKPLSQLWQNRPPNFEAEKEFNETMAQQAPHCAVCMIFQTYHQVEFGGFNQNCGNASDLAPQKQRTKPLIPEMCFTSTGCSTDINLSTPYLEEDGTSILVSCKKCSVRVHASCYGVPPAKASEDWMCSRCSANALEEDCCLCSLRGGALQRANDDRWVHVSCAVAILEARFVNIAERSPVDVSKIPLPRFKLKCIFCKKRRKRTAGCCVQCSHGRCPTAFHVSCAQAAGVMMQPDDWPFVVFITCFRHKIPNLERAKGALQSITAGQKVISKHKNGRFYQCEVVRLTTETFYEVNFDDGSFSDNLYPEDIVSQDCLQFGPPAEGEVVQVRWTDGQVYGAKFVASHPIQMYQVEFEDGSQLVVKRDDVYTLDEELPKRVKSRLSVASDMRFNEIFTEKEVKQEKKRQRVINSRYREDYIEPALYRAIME
TDP1 inh = blocks human tyrosyl-DNA phosphodiesterase 1. Q9NUW8. recombinant TDP1, AlphaScreen DNA substrate cleavage. Potency, µM (doses to about 130 µM), for inactives: at the top dose activity change, negative = inhibition, hits mostly inhibitors. 350,000 tested, 0.28% active. AID 485290; further: on the % scale 0 is the no-effect control and ±100 the full control effect; nearly all actives have a fitted effect of over 40% in size
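E. coli-derived human Tdp1, 1 nM final. Cpd preinc 15 min RT; substrate 15 nM final, 5 min RT; AS bead mix 10 ug/ml final, 10 min RT. Signal loss = tyrosine-FITC cleavage. No-enzyme wells = max signal.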
G9a inh = inhibitors of human histone lysine methyltransferase G9a. Q96KQ7. Potency, µM (doses to about 102 µM), for inactives: at the highest dose activity, negative = inhibition, usual class: inhibitors. AID 504332. G9a H3K9 monomethylation, AlphaScreen, 2 h. 350,000 tested, 8.8% active; further: on the % scale 0 is the no-effect control and ±100 the full control effect; nearly all actives have a fitted effect of over 75% in size
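Methyltransferase reactions run at room temperature for 2 h (20 nM enzyme, 500 nM biotin-H3K9 peptide, 20 uM SAM) after a 15 min compound preincubation; product detected by AlphaScreen beads and anti-H3K9me1 antibody.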
HP1b chromo inh = inhibitors of HP1-beta chromodomain binding to methylated histone tails; P83916; AlphaScreen HP1-beta / biotin-H3K9me3 peptide binding; Potency, µM (series often up to 114 µM), without a hit: top-dose activity change, negative = inhibition, most hits filed as inhibitors; 390,000 tested, 0.56% active; further: nearly all actives have a fitted effect of over 70% in size
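Compound inhibition of the preformed complex between 50 nM HP1-beta and 50 nM biotinylated H3K9me3 peptide was read by AlphaScreen. Buffer was PBS pH 7.4 with 0.01% Tween-20. Incubations ran 30 min at room temperature, with 10 ug/mL donor/acceptor beads.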
* = called active by the depositor; [ ] = remark or other dose. The call rests on the fitted dose curve; in most records, active means well fitted curve in the direction sought with a large enough effect; inconclusive means small, poorly fitted or top-dose-only effect, or another doubt; inactive means no such curve, though single readings can be large; an effect the other way counts as inactive or inconclusive. Potency means the concentration at half of the fitted maximal effect.

COC(=O)c1ccccc1NC(=O)CNc1cc(OC)c(OC)cc1C was read as Sfp PPTase inh -8%, BAZ2B inh 45µM*, JMJD2A Tudor inh inconclusive, TDP1 inh 3%, G9a inh 20µM* and HP1b chromo inh -23%.
`Cc1c(N=Nc2c(-c3ccc([N+](=O)[O-])cc3)[nH]n(C(N)=S)c2=O)cccc1[N+](=O)[O-]` gave Sfp PPTase inh -6%, BAZ2B inh inconclusive, JMJD2A Tudor inh inconclusive, TDP1 inh 3%, G9a inh 50µM* and HP1b chromo inh inconclusive.
COc1ccccc1NS(=O)(=O)c1ccc(N2CCOCC2)c(N)c1 was read as JMJD2A Tudor inh -20%, TDP1 inh 4% and HP1b chromo inh 10%.
`Cc1ccc(CNC(=O)c2cn(C3CCCCC3)c(=O)c3c2c2ccccc2n3C)o1` gave Sfp PPTase inh 18µM*, BAZ2B inh -32%, JMJD2A Tudor inh -34%, TDP1 inh 2%, G9a inh 50µM* and HP1b chromo inh -2%.
Screening CCOC(=O)c1cc(CC)sc1NC(=O)c1ccc(N2CCOCC2)c([N+](=O)[O-])c1 returned Sfp PPTase inh -3%, BAZ2B inh -39%, JMJD2A Tudor inh -21%, TDP1 inh 4%, G9a inh -40% and HP1b chromo inh 10%.
`CC(=O)OC1OCCOC1NC(=S)NCc1ccco1` (stereo not given) gave Sfp PPTase inh 22µM*, BAZ2B inh -2%, JMJD2A Tudor inh inconclusive, TDP1 inh -2% and HP1b chromo inh -2%.
For COc1ccccc1CC(=O)Nc1ccc2c(C)cc(=O)oc2c1 the results were Sfp PPTase inh 12%, BAZ2B inh -3%, JMJD2A Tudor inh -5%, TDP1 inh 6%, G9a inh 71µM* and HP1b chromo inh -4%.
Screening CCCCCCCCCCOC(=O)Cn1c(COc2ccc(Cl)cc2)[n+](C)c2ccccc21 returned Sfp PPTase inh 25µM*, BAZ2B inh -21%, JMJD2A Tudor inh -24%, G9a inh inconclusive and HP1b chromo inh 25%.
`COc1ccc(Cl)cc1NC(=O)c1c(NCc2ccc(C)o2)sc2c1CCCCC2` gave BAZ2B inh -26%, JMJD2A Tudor inh inconclusive, TDP1 inh -1%, G9a inh inconclusive and HP1b chromo inh -19%.
COc1ccc(C(CNCC(O)COc2c(C)ccc(C)c2C)N(C)C)cc1 (stereo not given) was read as Sfp PPTase inh -13%, BAZ2B inh 56µM*, JMJD2A Tudor inh 22µM*, G9a inh -19% and HP1b chromo inh 3%.
For COc1ccccc1/C=C1\SC(=S)N(NS(=O)(=O)c2ccc(C)cc2)C1=O the results were Sfp PPTase inh -15%, BAZ2B inh 50µM*, JMJD2A Tudor inh inconclusive, G9a inh inconclusive and HP1b chromo inh -18%.
CCN(CC)C(=O)c1ccccc1NC(=O)c1ccccc1 was read as Sfp PPTase inh 5%, BAZ2B inh 17%, JMJD2A Tudor inh -10%, TDP1 inh 1%, G9a inh 12% and HP1b chromo inh 35%.
CCOc1ccc(CCNC(=O)COc2cccc(-n3cnnn3)c2)cc1OCC was read as BAZ2B inh 7%, JMJD2A Tudor inh 1%, TDP1 inh 1%, G9a inh 3%[0.501 µM] and HP1b chromo inh 26%.
`C[C@H](CO)N1C[C@H](C)[C@@H](CN(C)C(=O)Nc2ccc3c(c2)OCO3)Oc2ccc(NC(=O)NC3CCCCC3)cc2C1=O` gave JMJD2A Tudor inh -19%, TDP1 inh 2% and HP1b chromo inh 30%.
Screening COc1cccc(CN(C)C(=O)C2CCN(S(=O)(=O)c3cccs3)CC2)c1OC returned BAZ2B inh 5%, JMJD2A Tudor inh 4%, TDP1 inh -2%[56.1 µM], G9a inh 6%[2.33 µM] and HP1b chromo inh 35%.
For COC(=O)C1=C(C(=O)OC)[C@@H]2N(C)c3ccccc3[C@@]23C[C@@H](C(=O)OC)N(C(=O)c2cccs2)C3=N1 the results were Sfp PPTase inh 4%, BAZ2B inh inconclusive, JMJD2A Tudor inh inconclusive, TDP1 inh 12%[12.3 µM], G9a inh -37%[59 µM] and HP1b chromo inh -12%.
CN(CC(=O)Nc1ccc(N2CCOCC2)cc1)C(=O)CCc1cc(C(C)(C)C)c(O)c(C(C)(C)C)c1 was read as BAZ2B inh 50µM*, JMJD2A Tudor inh inconclusive, TDP1 inh 14%, G9a inh 0%[0.501 µM] and HP1b chromo inh -17%.
Screening O=C(Cc1coc2cc3c(cc12)CCC3)OCc1cc(=O)n2c(n1)sc1ccccc12 returned Sfp PPTase inh 40µM*, BAZ2B inh 50µM*, JMJD2A Tudor inh inconclusive, TDP1 inh -12%, G9a inh -35%[12.7 µM] and HP1b chromo inh inconclusive.
`CN(C)c1ccc(C(c2ccc(N(C)C)cc2)c2ccc([N+](=O)[O-])cc2)cc1` gave Sfp PPTase inh 10%, BAZ2B inh 6.3µM*, JMJD2A Tudor inh 10µM*, TDP1 inh 11%, G9a inh 5µM* and HP1b chromo inh 8.9µM*.
O=c1[nH][nH]cc1C=Nc1ccc(Cl)cc1 was read as Sfp PPTase inh 1%, BAZ2B inh -26%, JMJD2A Tudor inh -20%, TDP1 inh 7%, G9a inh -33% and HP1b chromo inh 31%.
CCOC(=O)C1=C(C)N=c2s/c(=C/c3cccc([N+](=O)[O-])c3O)c(=O)n2C1c1ccccc1 (stereo not given) was read as Sfp PPTase inh 50µM*, BAZ2B inh 7.1µM*, JMJD2A Tudor inh 28µM*, G9a inh 2µM* and HP1b chromo inh 14µM*.
Screening COc1cc(S(=O)(=O)NCc2ccncc2)ccc1Br returned Sfp PPTase inh 21%, BAZ2B inh -1%, JMJD2A Tudor inh -5%, TDP1 inh 3%[56.1 µM] and HP1b chromo inh 14%.
For CN(C)S(=O)(=O)c1cc(NC(=O)CSc2cccc[n+]2[O-])ccc1Cl the results were BAZ2B inh 3%, JMJD2A Tudor inh -4%, TDP1 inh 1%[56.1 µM], G9a inh 14%[2.33 µM] and HP1b chromo inh 24%.
For COc1ccc(-c2nc(SCC(=O)NCc3ccco3)c(-c3ccccc3)[nH]2)cc1OC the results were Sfp PPTase inh inconclusive, BAZ2B inh inconclusive, JMJD2A Tudor inh inconclusive, TDP1 inh 5%, G9a inh 45µM* and HP1b chromo inh -12%.
N#Cc1cccc(-c2nc3cnc(Nc4ccccc4)nc3n(C[C@H]3CCCO3)c2=O)c1 was read as Sfp PPTase inh 23% and G9a inh 0%[12.7 µM].
CCOc1ccc(C(C(=O)NC2CCCC2)N(C(=O)CNC(=O)c2ccco2)c2cccnc2)cc1 (stereo not given) was read as Sfp PPTase inh 7%, BAZ2B inh -13%, JMJD2A Tudor inh -5%, G9a inh 11% and HP1b chromo inh 25%.
